Bioassay records deposited in PubChem by The Scripps Research Institute Molecular Screening Center.
GALR2 blocker – antagonists of human galanin receptor 2 (GALR2); O43603; GALR2-expressing cells, antagonist mode; inhibition, % at 4 µM; 140,000 compounds, 0.39% hits; AID 828; in the data active means inhibition above about 27%;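 further: cells stimulated with galanin 1-16 at roughly its EC80; 0% = agonist challenge control and 100% = basal control without agonist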
Target sequence (O43603 whole entry, looked up): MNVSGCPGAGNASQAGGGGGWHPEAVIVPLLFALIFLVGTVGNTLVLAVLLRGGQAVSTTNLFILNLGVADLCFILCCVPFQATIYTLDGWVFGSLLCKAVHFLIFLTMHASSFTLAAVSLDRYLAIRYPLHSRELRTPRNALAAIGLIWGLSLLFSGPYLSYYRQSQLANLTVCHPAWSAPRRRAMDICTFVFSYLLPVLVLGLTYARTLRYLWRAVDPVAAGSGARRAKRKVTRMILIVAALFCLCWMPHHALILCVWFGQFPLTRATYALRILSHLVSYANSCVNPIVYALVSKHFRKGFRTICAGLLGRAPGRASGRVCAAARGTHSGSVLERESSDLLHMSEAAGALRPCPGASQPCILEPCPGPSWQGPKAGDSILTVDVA
GALR2 ag – agonists of human galanin receptor 2 (GALR2). 140,000 compounds, 0.48% hits. activation, % (test concentration not listed). GALR2-expressing cells, agonist activation read-out. O43603. AID 803; in the data active means activation above about 5%, passing the limit was not always enough;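 further: 0% = vehicle buffer wells and 100% = reference agonist at full effect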
S1P2 ag – activates the human S1P2 receptor; S1P2-expressing cell line, agonist reporter read-out; activation, % at 4.5 µM; 97,000 compounds, 0.46% hits; AID 729; O95136; in the data active means activation above about 16%;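 further: 0% = vehicle low control and 100% = maximal reference agonist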
S1P2 blocker – blocks the human S1P2 receptor; cell-based S1P2 antagonist assay, inhibition at 5 uM; O95136; 97,000 compounds, 0.21% hits; inhibition, % at 5 µM; in the data active means inhibition above about 45%;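 further: CRE beta-lactamase reporter cells expressing human S1P2 stimulated with S1P; 0% = agonist at EC80 alone and 100% = agonist plus reference antagonist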
Active calls of the source: *. Compounds with a hit are over-represented: about 1.2% of the library has one in this group of screens.

How did COc1ccc(-c2nc(NC(=O)c3n[nH]c(=O)c4ccccc34)sc2C)cc1 do in these assays?
GALR2 blocker: 8.4; GALR2 ag: 2.3

What do the screens show for `CCOC(=O)c1sc(Nc2ccccc2)nc1C`?
GALR2 blocker: -6.7; GALR2 ag: 0.3; S1P2 ag: 0.5; S1P2 blocker: -18.9

What do the screens show for `CC(C)C(=O)Nc1ccccc1C(=O)OCC(=O)c1ccc2c(c1)OCCO2`?
GALR2 blocker: -4.4; GALR2 ag: 0.1

What do the screens show for `COc1ccccc1NC(=O)CSc1ncnc2c1oc1ccccc12`?
GALR2 blocker: 13.7; GALR2 ag: -1.0; S1P2 ag: 24.0*; S1P2 blocker: -24.9

How did COC(=O)C1=CN(Cc2cccs2)C=C(C(=O)OC)C1c1cccc(OC)c1OC do in these assays?
GALR2 blocker: -9.7; GALR2 ag: 1.3; S1P2 ag: 20.8*; S1P2 blocker: -9.4

Results for CCC(CO)[n+]1c(C)cc(/C=C2\Sc3ccccc3N2Cc2ccccc2)cc1C (stereo not given) ?
GALR2 blocker: 1.7; GALR2 ag: -0.6

How did CCN(CC)Cc1c(O)c(Cl)cc2c(C)c(C)c(=O)oc12 do in these assays?
GALR2 blocker: -7.1; GALR2 ag: 2.1; S1P2 ag: 1.1; S1P2 blocker: 3.4

Results for O=C(Nc1c2ccccc2nc2ccccc12)C(Cl)(Cl)Cl ?
GALR2 blocker: -11.1; GALR2 ag: 10.2; S1P2 ag: 18.1*; S1P2 blocker: -24.1

How did CCNc1nc(NCC)n2c(SCc3nc4ccccc4c(=O)[nH]3)nnc2n1 do in these assays?
GALR2 blocker: 3.5; GALR2 ag: -1.0; S1P2 ag: 43.2*; S1P2 blocker: -49.0

Results for O=C(Nc1ccccc1)c1sc2cc(C(F)(F)F)cnc2c1-c1cccs1 ?
GALR2 blocker: 3.4; GALR2 ag: -0.7; S1P2 ag: -5.8; S1P2 blocker: 46.4*

Results for O=C(c1ccccc1)C(CCC(CN1CCOCC1)C(=O)c1ccccc1)CN1CCOCC1 (stereo not given) ?
GALR2 blocker: 7.7; GALR2 ag: -0.4; S1P2 ag: -6.3; S1P2 blocker: 53.4*

How did Cc1ccccc1Nc1nc(N)nc(COC(=O)c2cccc(S(=O)(=O)NCc3ccccc3)c2)n1 do in these assays?
GALR2 blocker: -6.4; GALR2 ag: 5.0*

Results for CC(C)c1ccc(N(CC(=O)NCCSC(C)(C)C)S(C)(=O)=O)cc1 ?
GALR2 blocker: -10.7; GALR2 ag: -1.5; S1P2 ag: -1.6; S1P2 blocker: 6.0

Results for CS(=O)(=O)c1nc(-c2ccc(Br)cc2)cc(-c2ccccc2)c1C#N ?
GALR2 blocker: -0.3; GALR2 ag: -2.7; S1P2 ag: 18.9*; S1P2 blocker: 1.6

Results for CC(C)Cn1c(N)c(C(=O)COC(=O)c2ccc3c(c2)OCCO3)c(=O)n(C)c1=O ?
GALR2 blocker: 6.7; GALR2 ag: 0.3; S1P2 ag: -2.2; S1P2 blocker: 20.1

Results for COC(=O)c1ccc(NC(=O)CSc2nnc(C(C)NC(=O)c3ccccc3Cl)n2C)cc1 (stereo not given) ?
GALR2 blocker: 2.2; GALR2 ag: -2.3; S1P2 ag: -4.4; S1P2 blocker: 23.1

Results for COc1cc(/C=C(\C#N)C(=O)Nc2cccnc2)ccc1OC(C)C ?
GALR2 blocker: 2.3; GALR2 ag: -1.9

What do the screens show for `OCCN1CCN(c2nc(-c3ccccc3)c3cc(Cl)ccc3n2)CC1`?
GALR2 blocker: 8.7; GALR2 ag: 19.1*; S1P2 ag: 17.6*; S1P2 blocker: -4.7

Results for CCC(=O)N1CCc2cc(S(=O)(=O)NC(Cc3ccccc3)C(=O)NC3CCCCC3)ccc21 (stereo not given) ?
GALR2 blocker: 17.1; GALR2 ag: -2.2

How did COC(=O)[C@H]1C[C@@H]1[C@H](NC(=O)c1ccccc1)c1ccccc1 do in these assays?
GALR2 blocker: -8.9; GALR2 ag: -1.8

What do the screens show for `C/C(N)=C(/C#N)C(=O)CSc1nc2ccccc2c(=O)n1CCCOC(C)C`?
GALR2 blocker: -7.2; GALR2 ag: 5.6*

What do the screens show for `O=C(Nc1ccc(N2CCN(C(=O)c3ccco3)CC2)c(Cl)c1)c1cc2ccccc2o1`?
GALR2 blocker: 16.2; GALR2 ag: -2.8; S1P2 ag: -9.3; S1P2 blocker: 65.2*

Results for CON/C=C(\C=Nc1ccc(Cl)cc1)c1ncc(C(F)(F)F)cc1Cl ?
GALR2 blocker: -2.1; GALR2 ag: -1.9; S1P2 ag: -4.7; S1P2 blocker: 47.0*

What do the screens show for `Cc1nc2cc3nc(C)sc3cc2s1`?
GALR2 blocker: 2.2; GALR2 ag: -0.3

What do the screens show for `O=C(NC(=O)c1cccc(OC(F)(F)C(F)F)c1)OC1CCS(=O)(=O)C1` (stereo not given)?
GALR2 blocker: -120.1; GALR2 ag: 5.7*

How did CCCOc1ccc(-c2csc(NC(=O)CN3C(=O)CCC3=O)n2)cc1 do in these assays?
GALR2 blocker: -11.3; GALR2 ag: -0.1
